# From PubChem BioAssay AID1159580 (chemical genetic matrix, 2015)
# Several values for one entry are separate records, joined by “and”; a condition that tells them apart may be missing. Equal entries are not always repeated. Screen size: about 5,500 compounds; about 2,000 (36%) were called active. Not shown: some 18% with an inconclusive outcome. No stated cut-off is given here; in the data, active means normalized growth mostly below about 0.91 (no sharp cut-off); inconclusive means no clear call, values can overlap the other calls; inactive means mostly above about 0.92. This is one part of the list.
# Test: chemical genetic growth profiling, strain panel (AID 1159580);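 further: tested at 20 µM; growth read once vehicle control cultures reached saturation at 30 °C; 1 = growth at the plate median or of vehicle wells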
# Conditions: S. cerevisiae deletion strains, growth OD
structure (smiles),measurement,setting,value
CC(=O)NO,normalized growth,"locus YAL013W, strain DEP1, stronger effect = lower value",0.955 (inactive)
same,normalized growth,"locus YAL021C, strain ccr4, stronger effect = lower value",0.968 (inactive)
same,normalized growth,"locus YAL026C, strain drs2, stronger effect = lower value",0.997 (inactive)
same,normalized growth,"locus YAL030W, strain snc1, stronger effect = lower value",0.99 (inactive)
same,normalized growth,"locus YBL061C, strain skt5, stronger effect = lower value",0.969 (inactive)
same,normalized growth,"locus YBR009C, strain hhf1, stronger effect = lower value",0.942 (inactive)
same,normalized growth,"locus YBR021W, strain FUR4, stronger effect = lower value",0.604 (active)
same,normalized growth,"locus YBR023C, strain chs3, stronger effect = lower value",0.964 (inactive)
same,normalized growth,"locus YBR171W, strain sec66, stronger effect = lower value",0.963 (inactive)
same,normalized growth,"locus YBR229C, strain ROT2, stronger effect = lower value",1.01 (inactive)
same,normalized growth,"locus YBR231C, strain swc5, stronger effect = lower value",0.995 (inactive)
same,normalized growth,"locus YBR279W, strain paf1, stronger effect = lower value",0.973 (inactive)
same,normalized growth,"locus YCL011C, strain gbp2, stronger effect = lower value",0.949 (inactive)
same,normalized growth,"locus YCL016C, strain dcc1, stronger effect = lower value",0.937 (inactive)
same,normalized growth,"locus YCL029C, strain bik1, stronger effect = lower value",0.999 (inactive)
same,normalized growth,"locus YCL061C, strain MRC1, stronger effect = lower value",0.968 (inactive)
same,normalized growth,"locus YCL069W, strain vba3, stronger effect = lower value",0.974 (inactive)
same,normalized growth,"locus YCR088W, strain abp1, stronger effect = lower value",0.979 (inactive)
same,normalized growth,"locus YDL005C, strain med2, stronger effect = lower value",0.982 (inactive)
same,normalized growth,"locus YDL035C, strain GPR1, stronger effect = lower value",0.973 (inactive)
same,normalized growth,"locus YDL040C, strain nat1, stronger effect = lower value",0.979 (inactive)
same,normalized growth,"locus YDL074C, strain BRE1, stronger effect = lower value",0.977 (inactive)
same,normalized growth,"locus YDL101C, strain DUN1, stronger effect = lower value",1.02 (inactive)
same,normalized growth,"locus YDL185W, strain tfp1, stronger effect = lower value",0.992 (inactive)
same,normalized growth,"locus YDL192W, strain arf1, stronger effect = lower value",0.989 (inactive)
same,normalized growth,"locus YDR001C, strain nth1, stronger effect = lower value",0.982 (inactive)
same,normalized growth,"locus YDR069C, strain doa4, stronger effect = lower value",1.01 (inactive)
same,normalized growth,"locus YDR101C, strain arx1, stronger effect = lower value",1 (inactive)
same,normalized growth,"locus YDR137W, strain rgp1, stronger effect = lower value",0.948 (inactive)
same,normalized growth,"locus YDR150W, strain NUM1, stronger effect = lower value",0.991 (inactive)
same,normalized growth,"locus YDR159W, strain sac3, stronger effect = lower value",1 (inactive)
same,normalized growth,"locus YDR162C, strain NBP2, stronger effect = lower value",0.997 (inactive)
same,normalized growth,"locus YDR195W, strain ref2",0.984 (inactive)
same,normalized growth,"locus YDR297W, strain sur2, stronger effect = lower value",0.977 (inactive)
same,normalized growth,"locus YDR318W, strain mcm21, stronger effect = lower value",0.998 (inactive)
same,normalized growth,"locus YDR334W, strain swr1, stronger effect = lower value",0.976 (inactive)
same,normalized growth,"locus YDR335W, strain msn5, stronger effect = lower value",0.983 (inactive)
same,normalized growth,"locus YDR388W, stronger effect = lower value",0.984 (inactive)
same,normalized growth,"locus YDR392W, strain spt3, stronger effect = lower value",0.744 (inactive)
same,normalized growth,"locus YDR502C, strain sam2, stronger effect = lower value",0.973 (inactive)
same,normalized growth,"locus YEL003W, strain gim4, stronger effect = lower value",1 (inactive)
same,normalized growth,"locus YEL037C, strain rad23, stronger effect = lower value",0.977 (inactive)
same,normalized growth,"locus YEL061C, strain CIN8 (second series), stronger effect = lower value",0.985 (inactive)
same,normalized growth,"locus YEL061C, strain CIN8, stronger effect = lower value",1.01 (inactive)
same,normalized growth,"locus YER015W, strain faa2, stronger effect = lower value",0.975 (inactive)
same,normalized growth,"locus YER016W, strain bim1, stronger effect = lower value",0.996 (inactive)
same,normalized growth,"locus YER110C, stronger effect = lower value",0.987 (inactive)
same,normalized growth,"locus YER111C, strain swi4, stronger effect = lower value",0.965 (inactive)
same,normalized growth,"locus YER155C, strain BEM2 (second series), stronger effect = lower value",0.996 (inactive)
same,normalized growth,"locus YER155C, strain BEM2, stronger effect = lower value",1.03 (inactive)
same,normalized growth,"locus YER167W, strain BCK2, stronger effect = lower value",1.02 (inactive)
same,normalized growth,"locus YFR010W, strain ubp6, stronger effect = lower value",0.974 (inactive)
same,normalized growth,"locus YGL078C, strain dbp3, stronger effect = lower value",0.997 (inactive)
same,normalized growth,"locus YGL086W, strain mad1, stronger effect = lower value",0.991 (inactive)
same,normalized growth,"locus YGL167C, strain pmr1, stronger effect = lower value",0.978 (inactive)
same,normalized growth,"locus YGL173C, strain kem1, stronger effect = lower value",0.984 (inactive)
same,normalized growth,"locus YGL227W, strain vid30, stronger effect = lower value",0.974 (inactive)
same,normalized growth,"locus YGL240W, strain doc1, stronger effect = lower value",0.963 (inactive)
same,normalized growth,"locus YGL248W, strain PDE1, stronger effect = lower value",0.97 (inactive)
same,normalized growth,"locus YGL253W, strain hxk2, stronger effect = lower value",0.965 (inactive)
same,normalized growth,"locus YGR135W, strain pre9, stronger effect = lower value",0.907 (inactive)
same,normalized growth,"locus YGR252W, strain gcn5, stronger effect = lower value",0.797 (inactive)
same,normalized growth,"locus YHR013C, strain ard1, stronger effect = lower value",0.888 (inactive)
same,normalized growth,"locus YHR027C, strain rpn1, stronger effect = lower value",0.999 (inactive)
same,normalized growth,"locus YHR030C, strain SLT2, stronger effect = lower value",0.94 (inactive) and 0.998 (inactive)
same,normalized growth,"locus YHR079C, strain IRE1 (second series), stronger effect = lower value",0.997 (inactive)
same,normalized growth,"locus YHR079C, strain IRE1, stronger effect = lower value",0.975 (inactive)
same,normalized growth,"locus YHR094C, strain hxt1, stronger effect = lower value",0.997 (inactive)
same,normalized growth,"locus YHR129C, strain ARP1, stronger effect = lower value",1 (inactive)
same,normalized growth,"locus YHR142W, strain chs7, stronger effect = lower value",0.915 (inactive)
same,normalized growth,"locus YHR200W, strain rpn10, stronger effect = lower value",0.991 (inactive)
same,normalized growth,"locus YIL066C, strain RNR3, stronger effect = lower value",0.979 (inactive)
same,normalized growth,"locus YIL073C, strain SPO22, stronger effect = lower value",0.898 (inactive)
same,normalized growth,"locus YIL125W, strain kgd1, stronger effect = lower value",0.99 (inactive)
same,normalized growth,"locus YIR030C, strain dcg1, stronger effect = lower value",1 (inactive)
same,normalized growth,"locus YJL092W, strain hpr5, stronger effect = lower value",0.974 (inactive)
same,normalized growth,"locus YJL095W, strain BCK1 (second series), stronger effect = lower value",0.98 (inactive)
same,normalized growth,"locus YJL095W, strain BCK1, stronger effect = lower value",0.748 (active) and 1 (inactive)
same,normalized growth,"locus YJL115W, strain asf1, stronger effect = lower value",0.954 (inactive)
same,normalized growth,"locus YJL129C, strain trk1, stronger effect = lower value",0.962 (inactive)
same,normalized growth,"locus YJL134W, strain LCB3, stronger effect = lower value",1.01 (inactive)
same,normalized growth,"locus YJL154C, strain vps35, stronger effect = lower value",0.983 (inactive)
same,normalized growth,"locus YJL164C, strain tpk1, stronger effect = lower value",0.966 (inactive)
same,normalized growth,"locus YJL166W, strain qcr8, stronger effect = lower value",0.931 (inactive)
same,normalized growth,"locus YJL168C, strain set2, stronger effect = lower value",0.993 (inactive)
same,normalized growth,"locus YJL187C, strain SWE1 (second series), stronger effect = lower value",0.954 (inactive)
